KCNQ2 pot = KCNQ2 (rat) channel potentiation. 310,000 compounds, 0.54% hits. B-score at 10 µM. CHO-K1 KCNQ2, FluxOR thallium flux fluorescence; stronger effect = higher value;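 active = fluorescence ratio B-score at least 3 SD of library B-scores, with initial fluorescence B-score within 3 of them, cut at about 5.3 in these data; same plate scores as AID 2156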;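 note: B-score of peak minus minimum over baseline fluorescence ratio after K+ and Tl+ stimulus; positive B-score means potentiation of KCNQ2 with more thallium influx and brighter signal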
Target sequence (O88943 whole entry, looked up): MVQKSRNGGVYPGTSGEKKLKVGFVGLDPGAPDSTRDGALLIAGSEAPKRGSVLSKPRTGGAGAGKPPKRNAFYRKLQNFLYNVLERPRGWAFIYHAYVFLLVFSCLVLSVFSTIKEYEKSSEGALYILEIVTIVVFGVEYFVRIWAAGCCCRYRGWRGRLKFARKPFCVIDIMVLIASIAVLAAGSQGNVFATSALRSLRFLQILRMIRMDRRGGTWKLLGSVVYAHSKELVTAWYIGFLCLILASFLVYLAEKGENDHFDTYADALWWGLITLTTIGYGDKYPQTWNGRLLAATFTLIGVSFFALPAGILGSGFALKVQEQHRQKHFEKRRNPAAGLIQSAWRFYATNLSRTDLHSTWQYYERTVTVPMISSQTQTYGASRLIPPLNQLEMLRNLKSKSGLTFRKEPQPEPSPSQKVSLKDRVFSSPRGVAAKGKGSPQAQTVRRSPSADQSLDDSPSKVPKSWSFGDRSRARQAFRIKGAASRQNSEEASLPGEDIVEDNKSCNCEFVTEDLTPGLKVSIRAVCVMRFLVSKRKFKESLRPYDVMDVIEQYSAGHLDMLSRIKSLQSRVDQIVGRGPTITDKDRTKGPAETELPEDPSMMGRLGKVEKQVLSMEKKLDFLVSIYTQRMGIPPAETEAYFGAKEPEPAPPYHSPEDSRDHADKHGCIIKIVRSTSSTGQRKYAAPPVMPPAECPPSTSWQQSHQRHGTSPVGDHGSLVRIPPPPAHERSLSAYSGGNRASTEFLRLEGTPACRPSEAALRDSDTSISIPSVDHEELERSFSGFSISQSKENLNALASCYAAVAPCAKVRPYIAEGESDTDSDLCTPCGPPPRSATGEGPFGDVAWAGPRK
KCNQ2 block = blocks the rat KCNQ2 potassium channel; CHO-K1 KCNQ2, FluxOR thallium flux, 20 min; stronger effect = lower value; B-score at 10 µM; 310,000 compounds, 1.1% hits; AID 2156;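 active = fluorescence ratio B-score at most minus 3 library SDs, with starting brightness B-score within 2 library SDs, cut at about -5.5 in these data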
KCNQ2 inh conf = rat KCNQ2 channel inhibition, confirmatory screen; 1,000 compounds, 57% hits; KCNQ2-expressing cells, thallium flux; stronger effect = lower value; shares compounds with KCNQ2 block; AID 493025; activity change, negative = inhibition, % at 10 µM;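 note: 0% = vehicle wells and values are ratio percent relative to vehicle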
KCNQ1 spec = human KCNQ1 activity in KCNQ2 inhibitor specificity screen. shares compounds with KCNQ2 block. 1,000 compounds, 15% hits. activity change, negative = inhibition, % at 10 µM. KCNQ1-expressing cells, FluxOR thallium flux fluorescence; stronger effect = lower value;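 active = activity change at least 3 SD of negative controls below their mean in both duplicate wells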;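 note: CHO cells stably transfected with KCNQ1 and depolarized by potassium stimulus; peak minus minimum fluorescence over baseline after thallium addition; 0% = vehicle negative control and -100% = blank without thallium stimulus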
CHO parental ctr = activity in parental CHO cells lacking KCNQ2. shares compounds with KCNQ2 block. thallium flux counter-screen; stronger effect = lower value. activity change, % at 10 µM. 1,000 compounds, 14% hits;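 note: 0% = vehicle negative controls with stimulus buffer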
KCNQ2 inh confirm = rat KCNQ2 inhibition confirmed by electrophysiology | shares compounds with KCNQ2 block | KCNQ2-expressing cells, automated patch clamp current | calls only at 10 µM | 550 compounds, 49% hits | AID 588531
Active calls of the source: *; i = inactive; x = not tested or not shown; + = active, no number. Shown are actives, neighbours in structure and some others; about 1.6% of the full set was active somewhere. Unless noted, the rule behind the calls is not given here.

SMILES	KCNQ2 pot	KCNQ2 block	KCNQ2 inh conf	KCNQ1 spec	CHO parental ctr	others
FC(F)(F)c1ccc(-c2noc(CN3CCCN(C4CCCCC4)CC3)n2)cc1	0.51	i	x	x	x
CC1(CCC(=O)N2CCCC(N3CCN(c4cccc(C(F)(F)F)c4)CC3)C2)CC1 (stereo not given)	x	i	x	x	x
CC(C)(C)OC(=O)N1CCC[C@H]1c1nnc(SCc2c(F)cccc2Cl)o1	x	i	x	x	x
C=CCNC(=O)c1c2c(nc3ccccc13)-c1ccccc1CC2	-7.64	-7.64*	i	i	i
CC(C)(C)C(=O)CSc1ncccn1	x	i	x	x	x
COc1ccc(OC)c(/C=C/C(=O)N2CCCc3ccccc32)c1	-7.02	-7.02*	-38.0%*	i	i	KCNQ2 inh confirm=i
CCCOC(=O)C1C2C=CC(C3CC23)C1C(=O)OCC(=O)c1ccccc1 (stereo not given)	-9.45	-9.45*	i	i	i
COc1ccccc1CNC(=O)CSC1=NCCS1	-6.79	-6.79*	i	i	i
CCc1cc2ccc(C)c(C)c2nc1SCC(=O)Nc1cc(C)on1	1.1	i	x	x	x
COc1ccc(S(=O)(=O)n2[nH]c(=O)c(CCO)c2C)c([N+](=O)[O-])c1	0.11	i	x	x	x
Cc1ccc(CN2CCC(c3cc(-c4ccc(Cl)cc4)n[nH]3)CC2)cc1	x	i	x	x	x
CC(C)c1cc(C(=O)NNC(=S)NCc2ccco2)c(O)c(C(C)C)c1	0.05	i	x	x	x
CCOc1ccc(Nc2nc(NCC3CCCO3)c3ccccc3n2)cc1 (stereo not given)	-6.71	-6.71*	i	i	i
Cc1ccccc1CNC(=O)c1ccccc1N(C)S(=O)(=O)c1ccccc1	-6.67	-6.67*	-40.0%*	-35.5%*	-28.0%*	KCNQ2 inh confirm=+
O=C1N=C(N2C=CC(=C3C=CNC=C3)C=C2)/C(=C/N=NC(=O)c2ccccc2)S1	x	i	x	x	x
Cc1cc(C)cc(N(CC(=O)N2CCCCCC2)S(C)(=O)=O)c1	x	i	x	x	x
Cc1cccc(N2C(=O)/C(=C\c3ccc(C(=O)O)cc3)c3ccccc3C2=O)c1	-9.14	-9.14*	-19.5%*	i	i	KCNQ2 inh confirm=i
Cc1cccc(NC(=O)CSCc2c(C)noc2C)c1C	0.82	i	x	x	x
COc1ccc(CN(C(=O)c2snc(C(N)=O)c2N)C(CC(C)C)C(=O)NC2CCCCC2)cc1 (stereo not given)	x	i	x	x	x
Cc1ccccc1Nc1nc(N)c2ccccc2n1	0.58	i	x	x	x
COc1ccc(C(=O)CC(Nc2ccc([N+](=O)[O-])cc2)c2ccc(OC)cc2)cc1 (stereo not given)	-10.5	-10.5*	-26.0%*	i	i	KCNQ2 inh confirm=i
CC1CCN(C(=O)Cn2c(=O)n(Cc3ccc4c(c3)OCO4)c(=O)c3ccccc32)CC1	-7.17	-7.17*	-31.0%*	i	i	KCNQ2 inh confirm=+
NC(=O)c1ccc(NC(=O)COC(=O)/C=C/c2ccc3c(c2)OCO3)cc1	x	i	x	x	x
O=[N+]([O-])/C(=C\Nc1ccc(F)cc1F)S(=O)(=O)c1ccccc1	x	i	x	x	x
O=C(OCC(=O)N(C1CCCCC1)C1CCCCC1)c1ccccc1O	-7.34	-7.34*	-35.5%*	i	i	KCNQ2 inh confirm=+
SMILES	KCNQ2 pot	KCNQ2 block	KCNQ2 inh conf	KCNQ1 spec	CHO parental ctr	others
O=C(OCc1nnc(-c2ccc(Cl)cc2)o1)c1ccncc1	x	i	x	x	x
CC1(C)Cc2c(C#N)c(NC3CCCCC3)nc(-c3ccco3)c2CO1	-12.9	-12.9*	i	i	i
Cc1nnc2n(-c3ccccc3)c(=O)c3c4c(sc3n12)COC(C(C)C)C4 (stereo not given)	0.2	i	x	x	x
OCC[C@@H]1C[C@@H](O)[C@H](O)[C@@]2(Cc3ccccc3O2)O1	x	i	x	x	x
CCCCOC(=O)/C(=C/C=C/c1ccccc1)NC(=O)c1ccccc1	-6.86	-6.86*	-25.0%*	i	i	KCNQ2 inh confirm=i
COc1ccc(CNn2c(-c3cccc(C)c3)nc3ccccc3c2=O)cc1OC	x	i	x	x	x
COc1ccc(N2CCN(C(=O)CCc3ccc(S(=O)(=O)NC(C)(C)C)cc3)CC2)cc1	x	i	x	x	x
Cn1c(=O)c(/C=C/c2ccccc2)nc2ccccc21	x	i	x	x	x
CCOC(=O)N1CCN(S(=O)(=O)c2cc(OCC(=O)NC3CCCCC3)c(C)cc2Cl)CC1	0.18	i	x	x	x
Cc1ccc(C2/C(=C(\O)c3ccc4c(c3)OCCO4)C(=O)C(=O)N2Cc2cccnc2)cc1 (stereo not given)	0.56	i	x	x	x
Cc1ccc(S(=O)(=O)C2CS(=O)(=O)CC2O)cc1 (stereo not given)	0.88	i	x	x	x
O=C(CSc1nc2ccccc2c(=O)n1NC(=O)c1ccccc1)c1ccccc1	-11.7	-11.7*	-15.5%*	i	i	KCNQ2 inh confirm=+
COc1ccc(NC(=S)N(Cc2ccccn2)Cc2ccccc2Cl)cc1	-7.86	-7.86*	i	i	i
O=C(Nc1cc(C(F)(F)F)ccc1-n1cnc2ccccc21)c1ccccc1	x	i	x	x	x
COc1ccc2c(c1)c(C(C)=O)c(C)n2CCc1ccccc1	0.07	i	x	x	x
Cc1ccc(S(=O)(=O)/N=C(\Sc2ccccc2)c2ccccc2)cc1	x	i	x	x	x
N#C/C(=C\C=C\c1ccccc1)C(=O)Nc1ccccc1	-7.41	-7.41*	i	i	i
Cc1ccc(Sc2ccc(NC(=O)c3ccc(S(C)(=O)=O)cc3Cl)cc2)cc1	-8.76	-8.76*	i	i	i
Cc1ccc(S(=O)(=O)N(C)c2ccccc2C(=O)Nc2ccc(F)cc2F)cc1	-8.57	-8.57*	i	i	i
Cc1ccc(NC(=O)COc2ccc3c(c2)CCC3)nc1	0.7	i	x	x	x
Cn1cc(/C=N/n2cnc3sc4c(c3c2=O)CCCC4)c2ccccc21	-9.24	-9.24*	i	i	i
Cn1cc(C(C[N+](=O)[O-])c2ccccc2)c2ccccc21 (stereo not given)	x	i	x	x	x
CC[C@@H](NS(=O)(=O)c1ccc(C)cc1)C(=O)Oc1ccc2c3c(c(=O)oc2c1)CCC3	0.64	i	x	x	x
O=C(COc1ccccc1)Nc1ccccc1N1CCCCC1	x	i	x	x	x
O=[N+]([O-])c1cccc2nc(-c3ccccc3)c(-c3ccccc3)nc12	-7.64	-7.64*	-28.0%*	i	i	KCNQ2 inh confirm=i
SMILES	KCNQ2 pot	KCNQ2 block	KCNQ2 inh conf	KCNQ1 spec	CHO parental ctr	others
COCCSc1ccccc1C(=O)Nc1nnc(COC)s1	x	i	x	x	x
Nc1ccc(C(=O)C(=O)c2ccccc2)cc1	x	i	x	x	x
CC(C)[C@H](NC(=O)OCc1ccccc1)C(=O)OCC(=O)NCCc1ccccc1	-7.07	-7.07*	i	i	i
O=C(Nc1ncccn1)c1cc(-c2cccc(Br)c2)nc2ccccc12	x	i	x	x	x
CC(OC(=O)c1ccccc1)C(=O)NCCC1=CCCCC1 (stereo not given)	1.23	i	x	x	x
CCOc1ccc2[nH]c(=O)c(C(c3nnnn3C3CCCCC3)N3CCN(CC)CC3)cc2c1 (stereo not given)	0.77	i	x	x	x
